About 5,700 (36%) of roughly 16,000 compounds were called active. Another 24% or so got no clear call; they are omitted. Calls follow the shape of the dose curve; as a rule, active = well fitted curve in the direction sought with a large enough effect; inconclusive = small, poorly fitted or top-dose-only effect, or effect the other way; inactive = no such curve, though single readings can be large or run the other way. This is one part of the list.
Target: Cytochrome P450 1A2 (Homo sapiens) (UniProt P05177)
Experiment: Cytochrome panel assay with activity outcomes
Conditions: recombinant CYP, pro-luciferin dealkylation, luminescence, p450-cyp1a2; series mostly up to 57.1 µM
% is scaled to controls: 0 for no effect and ±100 for the full control effect.

Chain of Cytochrome P450 1A2 (Homo sapiens) (P05177 whole entry, looked up): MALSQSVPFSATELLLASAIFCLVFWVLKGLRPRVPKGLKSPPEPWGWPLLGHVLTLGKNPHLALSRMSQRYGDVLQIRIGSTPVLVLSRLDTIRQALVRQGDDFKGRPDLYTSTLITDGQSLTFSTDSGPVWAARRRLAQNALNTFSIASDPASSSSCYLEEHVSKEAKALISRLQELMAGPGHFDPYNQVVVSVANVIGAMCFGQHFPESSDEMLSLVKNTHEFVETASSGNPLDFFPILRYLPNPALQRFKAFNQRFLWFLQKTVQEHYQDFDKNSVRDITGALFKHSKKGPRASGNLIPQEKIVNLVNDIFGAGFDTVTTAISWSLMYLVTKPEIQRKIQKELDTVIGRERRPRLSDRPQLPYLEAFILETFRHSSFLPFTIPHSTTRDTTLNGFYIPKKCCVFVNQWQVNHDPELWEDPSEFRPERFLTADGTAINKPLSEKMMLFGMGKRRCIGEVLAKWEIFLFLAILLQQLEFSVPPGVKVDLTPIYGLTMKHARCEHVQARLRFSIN

AC50, inactive:
CC(C)NC[C@@H](O)COc1ccc(COCCOC(C)C)cc1, CC1CCN(CC[C@@H]2CCCN2S(=O)(=O)c2cccc(O)c2)CC1, O=C(NNC(=O)C1CCCCC1)c1cnccn1, O=c1cc(CSc2ccccc2)[nH]c(=S)[nH]1, COc1cc(C(=O)Nc2nc3ccc4nc(C)sc4c3s2)cc(OC)c1OC, Cc1sc(NC(=O)c2ccco2)c(C(c2ccncc2)N2CCOCC2)c1C (stereo unspecified), Cn1c([N+](=O)[O-])cnc1COC(N)=O, CCCc1nnc(SCC(=O)N2CCCCC2)n1CCCOC, Cc1nc(SCC(=O)Nc2ccc(N3CCOCC3)cc2)nc(C)c1C, COc1ccccc1CN1CCCC2(CCN(C(=O)c3c(C)noc3C)CC2)C1, CCNC(=O)C1CC(=O)OC12CCCCC2 (stereo unspecified), Cc1noc(NS(=O)(=O)c2ccc(N)cc2)c1C, NS(=O)(=O)c1ccc(NS(=O)(=O)c2ccc(NC(=O)c3ccc(-c4ccccc4)cc3)cc2)cc1, O=C(O)c1cc(=O)c2c(OCC(O)COc3cccc4oc(C(=O)O)cc(=O)c34)cccc2o1, O=C(O)CC[C@@H](C(=O)O)N1C(=O)c2ccccc2C1=O, O=C(COc1ccc(Cl)cc1)Nc1ccc(N2CCN(C(=O)c3ccco3)CC2)cc1, CC(C)Cc1nnc(NC(=O)c2ccc([N+](=O)[O-])cc2)s1, C[C@@H](CCc1ccc(O)cc1)NCCc1ccc(O)c(O)c1, CC(C)NC(=O)N1CC[C@@]2(CCCN(C(=O)c3cc(C(F)(F)F)cc(C(F)(F)F)c3)C2)C1

AC50, active:
COCCCNC(=O)c1c(NC(=O)c2cccs2)sc2c1CCCC2 251 nM, COc1ccc(C(=O)n2c(SC)nc3cc4c(cc32)OCCO4)cc1 3160 nM, Cc1cc(C)c(C(N)=O)c(NC(=O)Nc2ccccc2)n1 3160 nM, N#Cc1nc(-c2ccc(F)cc2)oc1N1CCCC1 178 nM, Cc1cnn(-c2ccc3nnc(-c4ccc(Cl)cc4)n3n2)c1 398 nM, O=C(COC(=O)c1cnccn1)NCc1ccccc1 22400 nM, Cc1ccc(NC(=O)NCCCc2ccccc2)cc1 3550 nM, CN(C)c1ncc2nc(-c3ccc(Cl)cc3)c(=O)n(Cc3cccs3)c2n1 1580 nM, O=c1c2ccccc2ncn1CCCSc1ccccc1 7080 nM, COc1cccc(Nc2ncc3ncc(=O)n(Cc4cccs4)c3n2)c1 1580 nM, COC(=O)c1cc(OC)c(OC)cc1NC(=S)N1CCCCC1 1580 nM, CCOc1ccc(OCc2ccc(C(=O)NCc3cccnc3)o2)cc1 8910 nM, CNc1csc(C)c(C)c1=O 10000 nM, Cn1c(SCc2nc3ccccc3n2CCO)nc2ccccc21 10000 nM, O=C(CCNC(=O)c1ccccc1)OCN1C(=O)c2ccccc2C1=O 2240 nM, CC(=O)c1cccc(NC(=O)CSCc2ccccc2)c1 2000 nM, Clc1ccccc1-c1cc(NCc2cccnc2)ncn1 3160 nM, Cn1c(=O)c2c(nc(C(=N)SCC(=O)O)n2C)n(C)c1=O 1260 nM, O=C(O)c1ccccc1Nc1cccc(OCc2ccc3ccccc3n2)c1 1000 nM, CCNc1ncc2nc(CCc3ccccc3)c(=O)n(C3CC3)c2n1 3160 nM, CN(C)c1nc(N)c(C(=O)N=C(N)N)nc1Cl 1000 nM, CNc1nc(-c2ccccc2C)nc2ccccc12 501 nM, C#C[C@]1(O)CC[C@@H]2[C@H]3CCc4cc(OC)ccc4[C@@H]3CC[C@@]21C 501 nM, Cc1ccc(C(=O)c2cn[nH]c2-c2cc(Cl)ccc2O)cc1 14100 nM, CCCCNC(=S)NNC(=O)c1sccc1C 14100 nM, COc1cccc(Nc2ncc3ncc(=O)n(C4CC4)c3n2)c1 631 nM

activity, negative = inhibition, inactive:
C[C@H]1COC(=O)[C@H](Cc2ccccc2)NC(=O)[C@@H](C)COC(=O)[C@H](Cc2ccccc2)NC1=O 9.1% [at 11.4 µM], CCc1cc2c(nc1CC)CCN(CC/C(C)=N/OC[C@H]1O[C@H](c3ccccc3)C=C[C@@H]1Oc1ccc(OC)cc1)C2 0.11% [at 11.4 µM], O=C(C[C@@H]1C=Cc2ccccc2N1C(=O)c1ccccc1)c1ccccc1 -23.2% [at 2.29 µM], Cc1cc(N=Cc2c(CO)cnc(C)c2O)c(N=Cc2c(CO)cnc(C)c2O)cc1C.[Zn] -10.4% [at 2.29 µM], CC(C)(CO)[C@H](O)C(=O)NCCCO -1.12% [at 25.6 µM], COC(=O)C/C=C\[C@@H](C)[C@@H](/C=N\O[C@@H]1O[C@H](COC(C)=O)[C@H](OC(C)=O)[C@H](OC(C)=O)[C@H]1OC(C)=O)OC 8.95% [at 11.4 µM]

— PubChem BioAssay AID1851 (National Center for Advancing Translational Sciences (NCATS), 2009)
